Measured values reported in PubChem BioAssay (NCI).
Compounds without any hit were thinned out: in the full panel of roughly 83,000, 20% have a hit.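 How to read the values: 0–100, growth inhibition (40 = 60% inhibited); 0, no net growth; -100 to 0, cell death (-40 = 40% of starting cells died; -100 = all dead).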 The source made the active and inactive calls. Rule for the calls: active = growth percent below 10; inactive = the rest.

How the values were obtained:
Experiment in all cases: NCI-60 one-dose screen, 48 h (100 = growth as untreated, 0 = no growth, -100 = all killed)
SR leukemia = conditions: 10 µM
RPMI-8226 leukemia = conditions: 10 µM
OVCAR-8 ovarian = conditions: 10 µM
OVCAR-5 ovarian = conditions: 10 µM
OVCAR-4 ovarian = conditions: 10 µM
SK-OV-3 ovarian = conditions: 10 µM
IGROV1 ovarian = conditions: 10 µM
OVCAR-3 ovarian = conditions: 10 µM
HS 578T breast = conditions: 10 µM
NCI/ADR-RES ovarian = conditions: 10 µM
T-47D breast = conditions: 10 µM
BT-549 breast = conditions: 10 µM
MDA-MB-435 melanoma = conditions: 10 µM
SW-620 colon = conditions: 10 µM
MCF7 breast = conditions: 10 µM unless noted
HCT-116 colon = conditions: 10 µM
HCC-2998 colon = conditions: 10 µM
KM12 colon = conditions: 10 µM

Measured: growth

CCCCNC1(C#N)CCN(Cc2ccccc2)CC1
inactive: SR leukemia 115% | RPMI-8226 leukemia 99.2% | OVCAR-8 ovarian 96.4% | OVCAR-5 ovarian 88.9% | OVCAR-4 ovarian 103% | SK-OV-3 ovarian 97.1% | IGROV1 ovarian 91.9% | OVCAR-3 ovarian 132% | HS 578T breast 101% | NCI/ADR-RES ovarian 88.3% | T-47D breast 17.8% | BT-549 breast 107% | MDA-MB-435 melanoma 97.5% | SW-620 colon 102% | MCF7 breast 102% | HCT-116 colon 98% | HCC-2998 colon 86.9% | KM12 colon 144%

Cc1ccc(C(O)C2CC2)cc1 (centres undefined)
inactive: SR leukemia 91.7% | RPMI-8226 leukemia 99.3% | OVCAR-8 ovarian 94.1% | OVCAR-5 ovarian 94% | OVCAR-4 ovarian 105% | SK-OV-3 ovarian 106% | IGROV1 ovarian 96.8% | OVCAR-3 ovarian 106% | HS 578T breast 104% | NCI/ADR-RES ovarian 107% | T-47D breast 97.4% | BT-549 breast 107% | MDA-MB-435 melanoma 103% | SW-620 colon 100% | MCF7 breast 104% | HCT-116 colon 107% | HCC-2998 colon 113% | KM12 colon 107%

O=C(Cc1ccccc1)Cc1ccccc1
inactive: SR leukemia 104% | RPMI-8226 leukemia 103% | OVCAR-8 ovarian 89.6% | OVCAR-5 ovarian 95.8% | OVCAR-4 ovarian 97.2% | SK-OV-3 ovarian 99.8% | IGROV1 ovarian 104% | OVCAR-3 ovarian 106% | HS 578T breast 106% | NCI/ADR-RES ovarian 110% | T-47D breast 102% | BT-549 breast 107% | MDA-MB-435 melanoma 105% | SW-620 colon 101% | MCF7 breast 106% | HCT-116 colon 98.1% | HCC-2998 colon 114% | KM12 colon 103%

CCOC(=O)c1coc(C(=O)OCC)c1C(=O)OCC
inactive: SR leukemia 113% | RPMI-8226 leukemia 126% | OVCAR-8 ovarian 118% | OVCAR-5 ovarian 114% | OVCAR-4 ovarian 119% | SK-OV-3 ovarian 120% | IGROV1 ovarian 112% | OVCAR-3 ovarian 111% | HS 578T breast 117% | NCI/ADR-RES ovarian 119% | T-47D breast 117% | BT-549 breast 119% | MDA-MB-435 melanoma 108% | SW-620 colon 113% | MCF7 breast 113% | HCT-116 colon 115% | HCC-2998 colon 108% | KM12 colon 106%

Oc1ccc(N=Nc2ccc(Br)cc2)c(O)c1
inactive: OVCAR-8 ovarian 24.1% | OVCAR-5 ovarian 80.7% | OVCAR-4 ovarian 33.7% | SK-OV-3 ovarian 25.7% | HS 578T breast 10.4% | T-47D breast 28% | BT-549 breast 46.1% | SW-620 colon 18.8% | MCF7 breast 15.6% | HCT-116 colon 18.1% | HCC-2998 colon 33.6%
active: SR leukemia -8.8% | RPMI-8226 leukemia -37.3% | IGROV1 ovarian -15.3% | OVCAR-3 ovarian -65.2% | NCI/ADR-RES ovarian -55.4% | MDA-MB-435 melanoma -49% | KM12 colon 8.35%

CC1(O)CCCCC1O (centres undefined)
inactive: SR leukemia 103% | RPMI-8226 leukemia 98.6% | OVCAR-8 ovarian 105% | OVCAR-5 ovarian 103% | OVCAR-4 ovarian 107% | SK-OV-3 ovarian 101% | IGROV1 ovarian 90.9% | OVCAR-3 ovarian 120% | HS 578T breast 102% | NCI/ADR-RES ovarian 105% | T-47D breast 98.4% | BT-549 breast 94% | MDA-MB-435 melanoma 117% | SW-620 colon 104% | MCF7 breast 106% | HCT-116 colon 101% | HCC-2998 colon 104% | KM12 colon 115%

CC(C)=CC(=O)OC(=O)C=C(C)C
inactive: SR leukemia 94.7% | RPMI-8226 leukemia 109% | OVCAR-8 ovarian 99.7% | OVCAR-5 ovarian 104% | OVCAR-4 ovarian 119% | SK-OV-3 ovarian 96.8% | IGROV1 ovarian 106% | OVCAR-3 ovarian 101% | HS 578T breast 120% | NCI/ADR-RES ovarian 117% | T-47D breast 105% | BT-549 breast 105% | MDA-MB-435 melanoma 107% | SW-620 colon 110% | MCF7 breast 94.7% | HCT-116 colon 109% | HCC-2998 colon 117% | KM12 colon 102%

COc1cc(/C=C(\C#N)C(=O)c2ccccc2)ccc1OCc1ccccc1
inactive: SR leukemia 109% | RPMI-8226 leukemia 107% | OVCAR-8 ovarian 108% | OVCAR-5 ovarian 103% | OVCAR-4 ovarian 106% | SK-OV-3 ovarian 107% | IGROV1 ovarian 91.1% | OVCAR-3 ovarian 101% | HS 578T breast 97.5% | NCI/ADR-RES ovarian 98.4% | T-47D breast 105% | BT-549 breast 94.9% | MDA-MB-435 melanoma 101% | SW-620 colon 99.4% | MCF7 breast 96.6% | HCT-116 colon 104% | HCC-2998 colon 89.8% | KM12 colon 99.1%

C/C(=N\O)C1(O)CCCCC1
inactive: SR leukemia 94.3% | RPMI-8226 leukemia 100% | OVCAR-8 ovarian 94.1% | OVCAR-5 ovarian 103% | OVCAR-4 ovarian 110% | SK-OV-3 ovarian 98.1% | IGROV1 ovarian 97.9% | OVCAR-3 ovarian 94.7% | HS 578T breast 62.5% | NCI/ADR-RES ovarian 110% | T-47D breast 72.7% | BT-549 breast 102% | MDA-MB-435 melanoma 108% | SW-620 colon 101% | MCF7 breast 50.7% | HCT-116 colon 101% | HCC-2998 colon 109% | KM12 colon 94.6%

O=S(=O)(O)c1cc(O)c2c(N=Cc3ccccc3O)c(S(=O)(=O)O)ccc2c1
inactive: SR leukemia 95.1% | RPMI-8226 leukemia 97.5% | OVCAR-8 ovarian 105% | OVCAR-5 ovarian 103% | OVCAR-4 ovarian 109% | SK-OV-3 ovarian 103% | IGROV1 ovarian 88.4% | OVCAR-3 ovarian 105% | HS 578T breast 103% | NCI/ADR-RES ovarian 104% | T-47D breast 106% | BT-549 breast 101% | MDA-MB-435 melanoma 109% | SW-620 colon 103% | MCF7 breast 104% | HCT-116 colon 98.4% | HCC-2998 colon 102% | KM12 colon 103%

COc1cc(-c2ccc(NC(=O)NC3CC3)c(OC)c2)ccc1NC(=O)NC1CC1
inactive: RPMI-8226 leukemia 36.2% | OVCAR-8 ovarian 57.9% | OVCAR-5 ovarian 101% | OVCAR-4 ovarian 80.4% | SK-OV-3 ovarian 75.5% | IGROV1 ovarian 83.8% | OVCAR-3 ovarian 97.3% | HS 578T breast 81.5% | NCI/ADR-RES ovarian 90.3% | T-47D breast 82.8% | BT-549 breast 89.5% | MDA-MB-435 melanoma 99.4% | SW-620 colon 66.8% | MCF7 breast 72.4% | HCT-116 colon 36.9% | HCC-2998 colon 68.2% | KM12 colon 71.8%
active: SR leukemia 1.38%

Nc1ccccc1C(=O)Nc1ccc(Cl)cc1Cl
inactive: SR leukemia 50% | RPMI-8226 leukemia 63.9% | OVCAR-8 ovarian 83.1% | OVCAR-5 ovarian 100% | OVCAR-4 ovarian 87.5% | SK-OV-3 ovarian 99.2% | IGROV1 ovarian 35.9% | OVCAR-3 ovarian 93.7% | HS 578T breast 87.4% | NCI/ADR-RES ovarian 90.7% | T-47D breast 88% | BT-549 breast 99.2% | MDA-MB-435 melanoma 107% | SW-620 colon 85.9% | MCF7 breast 65.5% | HCT-116 colon 59.9% | HCC-2998 colon 103% | KM12 colon 91%

N#CCCc1ccc(O)cc1
inactive: SR leukemia 94.6% | RPMI-8226 leukemia 102% | OVCAR-8 ovarian 93.9% | OVCAR-5 ovarian 95.6% | OVCAR-4 ovarian 111% | SK-OV-3 ovarian 106% | IGROV1 ovarian 116% | OVCAR-3 ovarian 110% | HS 578T breast 102% | NCI/ADR-RES ovarian 116% | T-47D breast 101% | BT-549 breast 114% | MDA-MB-435 melanoma 99.8% | SW-620 colon 102% | MCF7 breast 98.4% | HCT-116 colon 116% | HCC-2998 colon 115% | KM12 colon 114%

Cc1cc(C)c(CC(=O)O)c(C)c1
inactive: SR leukemia 98.5% | RPMI-8226 leukemia 112% | OVCAR-8 ovarian 102% | OVCAR-5 ovarian 103% | OVCAR-4 ovarian 95.1% | SK-OV-3 ovarian 110% | IGROV1 ovarian 108% | OVCAR-3 ovarian 104% | HS 578T breast 109% | NCI/ADR-RES ovarian 103% | T-47D breast 106% | BT-549 breast 104% | MDA-MB-435 melanoma 104% | SW-620 colon 102% | MCF7 breast 95.9% | HCT-116 colon 105% | HCC-2998 colon 111% | KM12 colon 103%

CN(C)Cc1cc(C(C)(C)CC(C)(C)C)ccc1O
inactive: SR leukemia 87.7% | RPMI-8226 leukemia 95.7% | OVCAR-8 ovarian 106% | OVCAR-5 ovarian 98.5% | OVCAR-4 ovarian 86.5% | SK-OV-3 ovarian 94.5% | IGROV1 ovarian 85.7% | OVCAR-3 ovarian 88.4% | HS 578T breast 106% | NCI/ADR-RES ovarian 91.5% | T-47D breast 86.4% | BT-549 breast 100% | MDA-MB-435 melanoma 107% | SW-620 colon 109% | MCF7 breast 95.4% | HCT-116 colon 89.3% | HCC-2998 colon 96.5% | KM12 colon 104%

CC1(C)OC(=O)C(c2ccsc2)C(=O)O1
inactive: SR leukemia 103% | RPMI-8226 leukemia 103% | OVCAR-8 ovarian 109% | OVCAR-5 ovarian 105% | OVCAR-4 ovarian 102% | SK-OV-3 ovarian 106% | IGROV1 ovarian 103% | OVCAR-3 ovarian 106% | HS 578T breast 99% | NCI/ADR-RES ovarian 97.7% | T-47D breast 90.4% | BT-549 breast 124% | MDA-MB-435 melanoma 101% | SW-620 colon 108% | MCF7 breast 104% | HCT-116 colon 92.1% | HCC-2998 colon 107% | KM12 colon 102%

CN(C)c1ccc2nc3ccc(=N)cc-3sc2c1
inactive: SR leukemia 12% | OVCAR-5 ovarian 80.1% | SK-OV-3 ovarian 95.9% | IGROV1 ovarian 49.4% | HS 578T breast 99.6% | T-47D breast 19.1% | BT-549 breast 51.6% | SW-620 colon 23.5% | MCF7 breast 23.9% | HCT-116 colon 16.7% | HCC-2998 colon 67.4% | KM12 colon 38%
active: RPMI-8226 leukemia 6.67% | OVCAR-8 ovarian 3.37% | OVCAR-4 ovarian -8.03% | OVCAR-3 ovarian 6.65% | NCI/ADR-RES ovarian 3.53% | MDA-MB-435 melanoma -59.8%

COc1cc2nn(-c3ccccc3N)nc2cc1OC
inactive: SR leukemia 111% | RPMI-8226 leukemia 100% | OVCAR-8 ovarian 97.1% | OVCAR-5 ovarian 99.6% | OVCAR-4 ovarian 97.7% | SK-OV-3 ovarian 102% | IGROV1 ovarian 89% | OVCAR-3 ovarian 112% | HS 578T breast 92.6% | NCI/ADR-RES ovarian 97.9% | T-47D breast 93.6% | BT-549 breast 81.3% | MDA-MB-435 melanoma 96.8% | SW-620 colon 105% | MCF7 breast 90.7% | HCT-116 colon 103% | HCC-2998 colon 95.8% | KM12 colon 103%
